From PMC6792352, “Limited Chemical Structural Diversity Found to Modulate Thyroid Hormone Receptor in the Tox21 Chemical Library” (Environmental Health Perspectives, 2019)
Where a name gives a salt, the structure may show the parent alone.

What follows are compounds tested on thyroid hormone receptor (endogenous TRα and TRβ). Settings: read-out: Average AC50 (uM) GH3-TRE-Antag, antagonist mode, 1 nM T3, no GH3 cytotoxicity hit.
Parameters: species or system GH3-TRE-Luc (rat pituitary); GH3-TRE-Luc luciferase reporter, antagonist mode against 1 nM T3, loss of signal, qHTS

Structure (SMILES)	AC50
O=C(O)c1cccnc1Nc1cccc(C(F)(F)F)c1 [Niflumic acid]	20.3 µM
COC(C)(C)CCCC(C)C/C=C/C(C)=C/C(=O)OC(C)C (stereo not drawn) [Methoprene]	43.4 µM
COc1nc(N)nc2c1ncn2[C@@H]1O[C@H](CO)[C@@H](O)[C@@H]1O [Nelarabine]	25.2 µM
CCOc1cc(N)c(Cl)cc1C(=O)NCC1CN(Cc2ccc(F)cc2)CCO1 (stereo not drawn) [Mosapride citrate]	43.4 µM
CC/C=C\CC/C=C/C=O [trans-2,cis-6-Nonadienal]	69.9 µM
CC(=O)Nc1ccn(C2COC(COC(=O)c3ccccc3)O2)c(=O)n1 (stereo not drawn) [{4-[4-(Acetylamino)-2-oxopyrimidin-1(2H)-yl]-1,3-dioxolan-2-yl}methyl benzoate]	11.4 µM
CC/C=C/CCCCCCCCC1CC(=O)OC1=O (stereo not drawn) [(Tetrapropenyl)succinic anhydride]	65.5 µM
O=C1c2ccccc2C(=O)C1(O)O [Ninhydrin]	80 µM
CC(C)(C)NCC(O)COc1ccc(NC(=O)NC2CCCCC2)cc1 (stereo not drawn) [Talinolol]	26.4 µM
NNc1nnc(Cc2ccncc2)c2ccccc12 [Picodralazine]	3.28 µM
COc1cccc(N(C)C(=S)Oc2ccc3c(c2)CCCC3)n1 [Liranaftate]	39.9 µM
CCCCCCCCCCCCN [1-Dodecanamine]	74.1 µM
CC(C)N(C(=O)COc1nnc(C(F)(F)F)s1)c1ccc(F)cc1 [Flufenacet]	53.2 µM
Cc1cccc(Nc2ccccc2)c1 [3-Methyl-N-phenylaniline]	45 µM
COC(=O)Nc1ccc(Cl)c(Cl)c1 [Swep]	> 90 µM
CN1[C@@H](CC(=O)c2ccccc2)CCC[C@H]1C[C@H](O)c1ccccc1 [Lobeline]	29.3 µM
CCN(C(=O)N(CC)c1ccccc1)c1ccccc1 [N,N'-Diethylcarbanilide]	45.9 µM
NC1=NCC2c3ccccc3Cc3ccccc3N12 (stereo not drawn) [Epinastine hydrochloride]	27.1 µM
O=C(c1ccc(O)cc1O)c1ccc(O)cc1O [2,2',4,4'-Tetrahydroxybenzophenone]	39.2 µM
O=C(NOC[C@H](O)CO)c1ccc(F)c(F)c1Nc1ccc(I)cc1F [PD 0325901]	4.11 µM

Structure (SMILES)	AC50
Cn1cnc2c(F)c(Nc3ccc(Br)cc3Cl)c(C(=O)NOCCO)cc21 [Selumetinib]	12.5 µM
CCc1ccc(CCOc2ccc(CC3SC(=O)NC3=O)cc2)nc1 (stereo not drawn) [Pioglitazone hydrochloride]	> 50 µM
COc1ccccc1NC(=O)c1cc2ccccc2cc1O [3-Hydroxy-2-naphthoic o-anisidide]	10.4 µM
Cc1ccc(-n2nc(C(C)(C)C)cc2NC(=O)Nc2ccc(OCCN3CCOCC3)c3ccccc23)cc1 [Doramapimod]	45.9 µM
O=C1[C@H](CC[C@H](O)c2ccc(F)cc2)[C@@H](c2ccc(O)cc2)N1c1ccc(F)cc1 [Ezetimibe]	33.5 µM
COc1ccc2c(c1OC)CN1CCc3cc4c(cc3[C@@H]1C2)OCO4 [Canadine]	> 20 µM
c1ccc(P(c2ccccc2)c2ccccc2)cc1 [Triphenylphosphine]	> 90 µM
OCCN(CCO)c1nc(N2CCCCC2)c2nc(N(CCO)CCO)nc(N3CCCCC3)c2n1 [Dipyridamole]	24.3 µM
CCOc1cc([N+](=O)[O-])c(OCC)cc1N1CCOCC1 [4-(2,5-Diethoxy-4-nitrophenyl)morpholine]	28.4 µM
CC(C)(C)c1ccccc1O [2-tert-Butylphenol]	84.6 µM
CC1(C)[C@H](C=C(Cl)Cl)[C@H]1C(=O)O[C@H](C#N)c1cccc(Oc2ccccc2)c1 [Cypermethrin]	> 50 µM
CC(C)=CC1C(C(=O)OC(C#N)c2cccc(Oc3ccccc3)c2)C1(C)C (stereo not drawn) [Cyphenothrin]	79.9 µM
COc1ccc(C(=O)c2ccc(O)cc2)c(OC)c1 [(2,4-dimethoxyphenyl)(4-hydroxyphenyl)methanone]	54.9 µM
O=C(CCC1CCN(Cc2ccccc2)CC1)c1ccc2c(c1)NCCCC2 [Zanapezil fumerate]	12.4 µM
Oc1ccc(C(=C(Cl)Cl)c2ccc(O)cc2)cc1 [Bis(4-hydroxyphenyl)-2,2-dichloroethylene]	38.4 µM
CN1CCC(OC(c2ccccc2)c2ccccc2)CC1 [Diphenylpyraline hydrochloride]	9 µM
CCCCCCCCCCCC(=O)O [Dodecanoic acid]	68.4 µM
O=C(/C=C/c1ccc([N+](=O)[O-])cc1)c1ccccc1 [4-Nitrochalcone]	49.3 µM
O=C1CCCCCCCCCCCC(=O)OCCO1 [1,4-Dioxacycloheptadecane-5,17-dione]	47.7 µM
